The full ranking holds about 81,000 sequences; the median of “one-hybrid fitness for binding NBS DNA” is about -0.1, and the highest 2% start at about 0.36. The list comes from a sample in which the highest values are over-represented; it also holds similar and randomly drawn sequences.
B1: Caulobacter ParB omega fusion; a variant is named by its letters at X, in order, B8GW30 (parent)
chain: MESVVVGEPGMSEGRRGLGRGLSALLGEVDAAPAQAPGEQLGGSREAPIEILQRNPDQPRRTFREEDLEDLSNSIREKGVLQPILVRPSPDTAGEYQIVAGERAWRAAQRAGLKTVPIMVRELDDLAVLEIGIIENVQRADLNVLEEALSYKVLMEKFERTQENIAQTIGKSXSHVANXMRLLXLPDEVQSYLVSGELTAXHARAIAAAADPVALAKQIIEGGLSVRETEALARKAPNLSAGKSKGGRPPRVKDTDTQALESDLSSVLGLDVSIDHRGSTGTLTITYATLEQLDDLCNRLTRGI

Variants of: B1
Test: one-hybrid fitness for binding NBS DNA (the Noc-binding site; scaled: cognate 1, non-cognate 0); higher = stronger binding
Details: with NBS DNA site
In short: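 Values were rescaled so that cognate is 1 and non-cognate is 0. Each is a fitness, the log change in a variant's read ratio to wild type from Illumina reads of plasmids before and after selection, with three replicate libraries pooled and variants under 10 reads dropped. Selection of the Caulobacter ParB libraries, four specificity codons randomised, used E. coli USO with a HIS3 reporter, site 19 bp from the promoter, on M9-minus-histidine with 0.1 mM IPTG and 5 mM 3-AT for 48 hours at 37°C.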

Variant	one-hybrid fitness for binding NBS DNA
TQQR	≤ 0.2
EVHL	≤ 0.2
DGGN	≤ 0.2
RFYH	≤ 0.2
ATCR	≤ 0.2
LYYL	≤ 0.2
KGWY	≤ 0.2
YQPD	≤ 0.2
QRQP	0.222
QRQS	0.688
QRQD	0.228
NYIC	≤ 0.2
TPDF	≤ 0.2
QTTP	≤ 0.2
QTTS	0.528
QTTH	0.385
QTTD	≤ 0.2
QTTN	0.236
QTTC	0.223
DYIR	≤ 0.2
VVWY	≤ 0.2
HIDC	≤ 0.2
RCWS	0.388

Variant	one-hybrid fitness for binding NBS DNA
RKYS	0.562
RPWS	≤ 0.2
RKWN	≤ 0.2
RKRS	0.666
RSWS	0.238
RKRN	0.258
RKYD	≤ 0.2
RKRP	≤ 0.2
RKWD	≤ 0.2
RKWS	0.467
RKYP	≤ 0.2
VTLY	≤ 0.2
TYNS	≤ 0.2
QTTI	≤ 0.2
HNLL	≤ 0.2
CGRS	≤ 0.2
WGSW	≤ 0.2
SGTG	≤ 0.2
DHMC	≤ 0.2
QRPE	≤ 0.2
EVQC	≤ 0.2
LFWV	≤ 0.2
RKYH	0.228

Variant	one-hybrid fitness for binding NBS DNA
RKIS	0.403
RKDN	≤ 0.2
RKRD	≤ 0.2
RKRH	0.429
RKIR	0.384
RKDH	0.401
RKNH	0.335
RKPR	≤ 0.2
RPIR	≤ 0.2
RKIP	≤ 0.2
RKPS	≤ 0.2
SRFC	≤ 0.2
FDKC	≤ 0.2
SRTT	≤ 0.2
PLES	≤ 0.2
WGAE	≤ 0.2
WTLY	≤ 0.2
RKLD	≤ 0.2
RKLS	0.496
RKLP	≤ 0.2
ISNA	≤ 0.2
YLVK	≤ 0.2
QWGI	≤ 0.2

Variant	one-hybrid fitness for binding NBS DNA
QPDA	≤ 0.2
QRNA	0.632
QANA	0.257
QHNA	0.294
QRDA	0.394
TKKF	≤ 0.2
TGPI	≤ 0.2
SSSR	≤ 0.2
GRQQ	≤ 0.2
PLWH	≤ 0.2
KPII	≤ 0.2
RDGI	≤ 0.2
NLSK	≤ 0.2
QAKP	≤ 0.2
QAKD	≤ 0.2
QAKN	0.356
QAKQ	0.408
QAKS	0.618
QARQ	0.332
QAVQ	0.32
QAKH	0.541
QAVS	0.226

Source: a collection of fitness landscapes (doi:10.1016/j.celrep.2020.107928)
